This note sets out measurements from PubChem BioAssay (NCATS).

Results filed as inconclusive are left out. A number with no mark means an inactive call. The source made the active and inactive calls. Calls come from the whole dose curve; as a rule, active = well fitted inhibition curve with a large enough effect; inconclusive = small, poorly fitted or top-dose-only effect; inactive = flat fitted curve, though single readings scatter.

What all share (experiment): Cytotoxic Profiling of Annotated Libraries Using Quantitative High-Throughput Screening (AID 1296008); note: nearly all actives have a fitted effect of over 60% in size
What all share (conditions): Five cell lines viability, CellTiter-Glo ATP luminescence, 48-72 h; max response: stronger effect = lower value
A general note: Cellular ATP, detected with luciferase, serves as a proxy for viable cell number.

In one experiment the test system is HaCat. In short, it runs like this:
(§1)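 Cytotoxicity was measured as CellTiter-Glo ATP luminescence, read after 10 min at room temperature. Compound treatment of the cells lasted 48 or 72 hr at 37 degrees Celsius in a qHTS format.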

In the next experiment the test system is KB-3-1. In short, it runs like this: as §1
For a further experiment, the system named is NIH3T3. In short, it runs like this:
as §1
% is set by controls: 0 for no effect and ±100 for the full control effect; potency is the fitted concentration of half-maximal effect.

`C[C@@H]1CC[C@]2(C(=O)O[C@@H]3O[C@H](CO)[C@@H](O)[C@H](O)[C@H]3O)CC[C@]3(C)C(=CCC4[C@@]5(C)C[C@@H](O)[C@H](O)[C@@](C)(C(=O)O[C@H]6[C@H](O)C[C@@]7(C)C(CC[C@]8(C)C7CC=C7[C@H]9[C@](C(=O)O[C@@H]%10O[C@H](CO)[C@@H](O)[C@H](O)[C@H]%10O)(CC[C@@H](C)[C@@]9(C)O)CC[C@]78C)[C@@]6(CO)C(=O)O)C5CC[C@]43C)[C@@H]2[C@]1(C)O` (stereo partly specified): the max response with HaCat was -16.1%; with NIH3T3 it was 4.48%. Besides, the molecule was classed as inactive with KB-3-1.

With `Cc1ccc(F)cc1C(=O)Nc1ccc(C(=O)N2Cc3cccn3Cc3ccccc32)c(Cl)c1`, the max response with HaCat is -26.5%; with KB-3-1, -16%; in the experiment with NIH3T3, -21.1%.

For the molecule `[N-]=[N+]=N[C@]1(CO)O[C@@H](n2ccc(=O)[nH]c2=O)[C@@H](O)[C@@H]1O`, the max response in the experiment on HaCat is 4.64%; with NIH3T3, -4.26%. Besides, the molecule was called inactive in the experiment with KB-3-1.

As to `CC12CCC(=O)C=C1C(O)CC1C2C(O)CC2(C)C1CC[C@]2(O)C(=O)CO` (stereo partly specified), the values for the max response in the experiment with HaCat and in the experiment with NIH3T3 were 0.87% and 0.282%, respectively. Moreover, in the experiment on KB-3-1, the molecule was called inactive.

In the case of `CS(=O)(=O)N1CCC(NC(=O)c2[nH]ncc2NC(=O)c2c(Cl)cccc2Cl)CC1`, the figures for the Potency in the experiment on HaCat, in the experiment on KB-3-1 and with NIH3T3 were 4.61 µM (active), 0.82 µM (active) and 2.59 µM (active), respectively.

Turning to `O=C(CSc1nc2c(c(=O)n1-c1ccccc1)SCC2)Nc1ccc(-c2ccccc2)cn1`, the max response in the experiment with HaCat was -7.15%. The results for the Potency in the experiment with KB-3-1 and in the experiment on NIH3T3 were 0.0461 µM (active) and 0.058 µM (active), respectively.

For the molecule `CCC1C(=O)OC23C=C[C@@H]4C(C(=O)O)=CO[C@H](O[C@@H]12)[C@@H]43` (stereo partly specified), the max response in the experiment on HaCat is 2.84%; in the experiment on KB-3-1, -1.99%; in the experiment with NIH3T3, 0.895%.
